Compounds with a hit are over-represented: about 2.3% of the library has one in this group of screens.
Mcl1-Bid inh = Mcl-1/Bid binding inhibitors, primary screen, biochemical, TR-FRET, 1536-well; Induced myeloid leukemia cell differentiation protein Mcl-1 (Homo sapiens), Q07820; TR-FRET Mcl-1/Bid-Dy647 peptide binding; inhibition, % at 21.7 µM; 220,000 compounds, 0.97% hits;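 active = compounds that cut the binding signal by more than half at the single screening dose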;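 also: His-tagged Mcl-1 with europium anti-His antibody binding Bid BH3 peptide; 0% = Mcl-1 plus peptide wells and 100% = peptide-only wells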
GLD-1 RNA inh = GLD-1/TGE RNA complex disruptors, primary screen, biochemical, fluorescence polarization; Female germline-specific tumor suppressor gld-1 (Caenorhabditis elegans), Q17339; 320,000 compounds, 0.44% hits; inhibition, % at 5.96 µM; purified GLD-1 + fluorescein TGE RNA;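 active = percent inhibition above a per-plate cutoff, the plate mean of test compounds plus 3 SD, cut at about 30% in these data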;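 also: 0% = DMSO wells with GLD-1 and probe and 100% = wells lacking GLD-1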
Target sequence (Q17339 whole entry, looked up): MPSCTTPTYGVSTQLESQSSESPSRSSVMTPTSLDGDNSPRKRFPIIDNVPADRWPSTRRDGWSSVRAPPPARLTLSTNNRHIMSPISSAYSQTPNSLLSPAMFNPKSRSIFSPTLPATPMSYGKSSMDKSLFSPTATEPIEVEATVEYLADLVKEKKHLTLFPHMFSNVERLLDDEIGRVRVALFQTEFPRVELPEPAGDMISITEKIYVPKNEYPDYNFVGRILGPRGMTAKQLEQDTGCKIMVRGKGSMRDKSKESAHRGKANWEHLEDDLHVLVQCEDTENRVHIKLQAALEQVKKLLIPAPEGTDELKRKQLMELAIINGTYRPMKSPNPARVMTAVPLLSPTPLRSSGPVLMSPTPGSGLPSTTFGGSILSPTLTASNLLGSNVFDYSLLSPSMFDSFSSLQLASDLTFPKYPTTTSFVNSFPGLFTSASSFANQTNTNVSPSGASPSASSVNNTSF
Mcl1 Noxa PPI = Mcl-1/Noxa binding inhibitors, primary screen, biochemical, TR-FRET, 1536-well; Induced myeloid leukemia cell differentiation protein Mcl-1 (Homo sapiens), Q07820; TR-FRET Mcl-1/Noxa peptide binding, 2 h; inhibition, % at 21.7 µM; 220,000 compounds, 1.5% hits;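 active = compounds that cut the protein-peptide binding signal by more than 50% relative to plate controls in a single-dose test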;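 also: His-tagged Mcl-1 with rhodamine Noxa BH3 peptide and terbium anti-His antibody; 0% = Mcl-1 plus Noxa peptide wells and 100% = peptide-only wells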
Mcl-1 Bim block = inhibitors of Bim peptide binding to Mcl-1, primary screen, biochemical, bead-based flow cytometry, multiplex. Induced myeloid leukemia cell differentiation protein Mcl-1 (Homo sapiens), Q07820. Bim peptide-Mcl-1 binding. inhibition, % at 10 µM. 190,000 compounds, 0.1% hits; in the data active = inhibition above about 40%;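 also: 0% = no compound tracer wells and 100% = peptide blocker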
MCL1 BIM primary = inhibitors of MCL1 binding to BIM-BH3, primary screen, biochemical, fluorescence polarization; Induced myeloid leukemia cell differentiation protein Mcl-1 (Homo sapiens), Q07820; GST-MCL1 / FITC-Bim-BH3 fluorescence polarization; inhibition, % at 10.9 µM; 320,000 compounds, 0.68% hits;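 active = inhibition above the mean inhibition of all tested compounds plus 3 SD, set per campaign, cut at about 40% in these data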;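 also: 0% = DMSO wells and 100% = unlabeled Bim-BH3 peptide control; higher means more loss of mP so more displacement of Bim peptide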
Bcl-xL primary = inhibitors of human Bcl-xL, primary screen, biochemical, fluorescence polarization, HTS; 320,000 compounds, 0.7% hits; GST-Bcl-xL / FITC-Bim BH3 peptide fluorescence polarization; inhibition, % at 10.9 µM;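 active = inhibition above the mean of all tested compounds plus 3 SD, cutoff set per campaign, cut at about 30% in these data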;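 also: 0% = DMSO wells and 100% = unlabeled Bim-BH3 peptide competitor; inhibitors lower millipolarization by displacing the labeled peptide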
Target sequence (Q07817 whole entry, looked up): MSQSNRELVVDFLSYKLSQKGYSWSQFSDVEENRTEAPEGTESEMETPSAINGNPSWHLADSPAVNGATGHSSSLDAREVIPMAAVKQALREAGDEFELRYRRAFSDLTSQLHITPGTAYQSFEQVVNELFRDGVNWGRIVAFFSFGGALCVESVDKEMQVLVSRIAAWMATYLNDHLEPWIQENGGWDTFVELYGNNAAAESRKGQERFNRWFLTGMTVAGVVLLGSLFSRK
* = called active by the depositor; . = no result given.

SMILES	Mcl1-Bid inh	GLD-1 RNA inh	Mcl1 Noxa PPI	Mcl-1 Bim block	MCL1 BIM primary	Bcl-xL primary
CCCCN(C(=O)c1cc(=O)[nH]c2ccccc12)c1c(N)n(CCCC)c(=O)[nH]c1=O	.	8.1	.	.	-8.5	-5.5
CCN(CC(=O)NCc1ccc(Cl)cc1)C(=O)C(C)Sc1ccccc1 (centres undefined)	.	9.9	.	.	-11.8	-9.0
COc1cc(/C=C/C(=O)OCC(=O)NCc2ccc(F)cc2)ccc1O	.	-3.0	.	.	.	.
COc1ccc(C(=O)NCC(c2ccco2)N(C)C)cc1S(=O)(=O)NCc1ccc(Cl)cc1 (centres undefined)	.	3.1	.	.	4.6	2.1
COC(C(=O)Nc1ccnn1C1CCN(Cc2nccs2)CC1)c1ccccc1 (centres undefined)	.	-0.8	.	.	8.6	11.5
C/C=C\C=C/C(=O)Nc1cccc(C2=NOC3(C2)C[C@@H](C(N)=O)N(C(=O)c2ccccc2)C3)c1 (some centres undefined)	21.1	-5.8	75.3*	.	-2.5	3.6
O=C(COC(=O)C1CC(=O)N(Cc2ccccc2)C1)c1ccc(Br)cc1 (centres undefined)	-26.3	3.9	11.4	-8.0	-1.2	1.1
N#C/C(=C/c1ccc(OCc2ccc(C(=O)O)cc2)c(Br)c1)c1cccc(F)c1	-43.0	-3.7	74.3*	-8.0	9.0	9.7
CCOC(=O)c1ccc(NC(=O)c2ccccc2[N+](=O)[O-])cc1	-33.4	2.4	3.9	-2.0	-3.5	-0.1
C=C(NC(=O)C(=C)NC(=O)c1csc(C2=NC3c4csc(n4)C4NC(=O)c5csc(n5)C([C@@](C)(O)C(C)O)NC(=O)C5CSC(=N5)/C(=C\C)NC(=O)C(C(C)O)NC(=O)c5csc(n5)[C@]3(CC2)NC(=O)C(C)NC(=O)C(=C)NC(=O)C(C)NC(=O)C(C(C)CC)NC2C=Cc3c(C(C)O)cc(nc3C2O)C(=O)OC4C)n1)C(N)=O (some centres undefined)	.	2.6	.	.	1.5	-2.3
Nc1ccccc1C#CC(=O)c1ccccc1	.	-9.3	.	.	-8.5	-2.4
C=C(C)C(=O)Nc1cccc(C2=NOC3(C2)C[C@@H](C(N)=O)N(C(=O)c2ccc(OC)cc2)C3)c1 (some centres undefined)	-130.3	-3.0	69.3*	.	11.1	4.7
Cc1ccc(NC(=O)CN2C(=O)S/C(=C\c3cccn3-c3cccc(C(=O)O)c3)C2=O)cc1C	-58.9	-1.2	35.4	0.0	8.0	6.5
CC(=O)c1ccc(NC(=O)C(C)n2c3ccccc3c3nc(=O)cc(C)n32)cc1 (centres undefined)	97.2*	-1.0	-3.9	.	11.3	8.5
COc1ccc(Cl)cc1-c1nc(SCC(=O)NCC2CCCO2)n[nH]1 (centres undefined)	.	-2.2	.	.	-6.6	-6.5
COc1ccc(OC)c(NC(=S)N(CCc2c(C)[nH]c3ccc(C)cc23)Cc2cccs2)c1	84.9*	-8.4	13.1	0.0	4.4	2.2
N#CC1(NC(=O)COc2ccc(S(=O)(=O)N3CCCC3)cc2[N+](=O)[O-])CCCCC1	.	-2.6	.	.	-18.2	-17.1
COc1ccc(-n2c(Cc3cccn3C)nnc2SCC(=O)NCc2ccc(F)cc2)cc1	-24.3	-5.2	-23.6	-5.0	-2.4	-1.3
COc1cccc(N=Cc2ccc(O)cc2O)c1	-18.4	24.1	26.8	8.0	42.6*	43.1*
O=C(O)c1c[nH]c2c(C(F)(F)F)cccc2c1=O	53.4*	-4.0	6.9	-1.0	-0.5	0.9
N#Cc1c(OCC(=O)c2ccccc2)nc2c(c1-c1ccco1)CCc1ccccc1-2	-7.7	13.0	3.9	1.0	35.0	33.7*
Cc1ccc(O)c(N)c1	.	-1.0	.	.	1.0	4.6
Cc1cc(Br)ccc1SCC(=O)OCC(=O)NCc1ccco1	-26.1	4.9	54.6*	.	31.2	6.4
COC(=O)C1N2C(=O)[C@@H](NC(=O)COc3ccccc3)[C@H]2SC1(C)C (some centres undefined)	.	0.2	.	.	1.1	1.1
Cc1ccccc1-c1nnc(SCC(=O)NC2CCCC2)o1	.	9.6	.	.	4.7	3.2
SMILES	Mcl1-Bid inh	GLD-1 RNA inh	Mcl1 Noxa PPI	Mcl-1 Bim block	MCL1 BIM primary	Bcl-xL primary
Cn1c(C(C#N)C2=C(Cl)C(=O)N(c3ccccc3)C2=O)nc2ccccc21 (centres undefined)	-9.5	44.9*	.	-4.0	42.0*	50.5*
COc1ccc(C=NCCC2(O)CC(C)N(C)CC2C)cc1 (centres undefined)	-9.6	7.4	-1.1	-5.0	41.1*	31.2*
O=C(O)c1ccccc1S(=O)(=O)CC(=O)N1CCCCC1	.	2.6	.	.	-4.9	1.7
CN(CC(=O)O/N=C(\N)c1ccc([N+](=O)[O-])cc1)S(=O)(=O)c1ccccc1	11.5	4.9	83.1*	95.0*	0.9	6.7
COc1ccc(NC(=O)c2cc(-c3ccco3)nc3ccccc23)cc1	.	0.7	.	.	3.2	4.6
O=C(NCc1ccco1)c1ccc2nc3sc4c(c3c(=O)n2c1)CCCC4	2.2	-0.1	67.8*	8.0	9.0	10.8
CC(C)NC(=O)c1ccc(COCC(F)(F)F)cc1	87.4*	-2.6	17.4	-3.0	0.6	4.8
Oc1ccc(-c2nnc(Nc3cccc(O)c3)c3ccccc23)cc1	-2.5	6.7	60.5*	.	-1.9	3.4
O=C(NC(=S)Nc1ccc(-c2ccc(CO)o2)cc1)c1cccs1	-20.4	4.5	63.2*	-3.0	-0.2	6.1
CC(C)CN1C(=O)c2ccc(C(=O)Nc3ccccc3C(=O)O)cc2C1=O	.	3.8	.	.	3.0	5.0
Cc1c(NC(=S)NC(NC(=O)C(C)C)C(Cl)(Cl)Cl)c(=O)n(-c2ccccc2)n1C (centres undefined)	95.8*	-4.9	2.5	-3.0	6.4	3.4
COc1ccc(C(=O)N2c3ccccc3CC2C)cc1OC (centres undefined)	0.8	6.4	74.3*	-3.0	3.1	2.3
Cc1ccc(NC(=O)c2cc(-c3ccco3)nc3ccccc23)cc1S(=O)(=O)N1CCOCC1	-39.6	4.5	66.3*	1.0	13.8	4.2
CC1(C)N=C(N)N=C(N)N1c1ccc(Oc2ccc(Cl)cc2)c(Cl)c1	.	-4.2	.	.	7.2	4.8
Cc1ccc2c(c1)N(CC(=O)NCCCN1CCOCC1)C(=O)C(C(C)C)O2 (centres undefined)	.	-1.9	.	.	2.8	4.1
O=C(Nc1cc([N+](=O)[O-])ccc1C(=O)Nc1cccnc1)c1ccccc1	.	5.6	.	.	-0.8	1.3
COc1ccc(-c2csc(NC(=O)/C(N=Nc3ccccc3)=C(\C)O)n2)cc1	-32.7	-6.7	8.9	41.0*	-2.3	-0.7
CC12CCC(=O)N1C(C(=O)OCC(=O)Nc1sccc1C#N)CS2 (centres undefined)	1.4	22.0	36.8	1.0	35.4	40.2*
COC(=O)c1cccc(Cn2c(Cl)c(/C=N/NC(=O)c3ccco3)sc2=O)c1	.	-9.6	.	.	-7.7	-3.1
O=C(CSc1ncnc2ccccc12)Nc1ccc2c(c1)OCCO2	-1.5	3.8	-7.7	0.0	6.8	3.9
COc1ccc2nc(SCC(=O)N3CCCCC3)c(C#N)cc2c1	-27.3	3.7	22.1	-3.0	4.3	1.7
COc1ccccc1OCCSc1nc2ccccc2n1CC(N)=O	.	3.5	.	.	2.8	7.1
O=C(Cc1ccccc1)Nc1scc(-c2ccccc2)c1C(=O)N1CCOCC1	86.1*	-0.7	20.3	0.0	-17.1	-0.7
